5 compounds from PubChem BioAssay can be followed below.

The test system of experiment [1] is Plasmodium falciparum Sir2 (PF13_0152, Sir2A). Description: Plasmodium falciparum Sir2A binding compounds – biochemical, small-molecule microarray, 635 nm fluorescence, primary screen (AID 1098).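 Also: score merges spot fluorescence intensity with its signal-to-noise ratio.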 The settings on record: fluorescence 635 nm, higher = more signal.
Experiment [2] in a line: probe aDKK1 binding to arrayed compounds – biochemical, biotinylated probe, 635/667 nm fluorescence, primary screen (AID 1099).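 Also: score merges 667nm spot fluorescence with signal to noise across triplicate slides.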 The settings on record: small-molecule microarray, higher = more signal.
A short description of experiment [3]: probe aCHRDL2 binding to arrayed compounds – biochemical, biotinylated probe, 635/667 nm fluorescence, primary screen (AID 1100). As to conditions: small-molecule microarray, higher = more signal.
Experiment [4] can be described thus: change in splice reporter luminescence, either direction, cell-based, HEK293, spliceosome inhibition project, primary screen (AID 1101).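 Also: HEK293 cells carrying a splicing-competent luciferase reporter gene; test concentration not given here.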 The settings on record: HEK293 splicing luciferase reporter, 24 h, higher = more signal, called active from +8 up or from −8 down.
For experiment [5], the target named is Fibroblast growth factor 10 (Homo sapiens) (UniProt O15520). Description: compounds binding fibroblast growth factor 10 – biochemical, small-molecule microarray, 635 nm fluorescence, primary screen (AID 1102). As to conditions: FGF10 binding, fluorescence 635 nm, higher = more signal.
Experiment [6] relates to glycogen synthase kinase-3 (GSK3A per assay name; protocol says GSK3B). The experiment is described as follows: compounds binding glycogen synthase kinase-3 – biochemical, small-molecule microarray, 635 nm fluorescence, GSK3A, primary screen (AID 1103). Also: the record names both GSK3A and GSK3B. The settings on record: fluorescence 635 nm, higher = more signal.
For experiment [7], the target named is Epidermal growth factor receptor (Homo sapiens) (UniProt P00533). The experiment is described as follows: compounds binding epidermal growth factor receptor – biochemical, small-molecule microarray, 635 nm fluorescence, primary screen (AID 1104).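 Also: score merges 667 nm emission intensity with spot signal to noise over triplicate slides.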 As to conditions: EGFR binding, higher = more signal.
Experiment [8] has as its target Follistatin-related protein 3 (Homo sapiens) (UniProt O95633). Description: compounds binding follistatin-related protein 3 – biochemical, small-molecule microarray, 635 nm fluorescence, primary screen (AID 1105).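 Also: score merges emission near 667 nm and signal to noise per printed spot across three slides.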 The settings on record: FSTL3 binding, higher = more signal.
Experiment [9] has as its target Dickkopf-related protein 1 (Homo sapiens) (UniProt O94907). Description: small molecules binding DKK1 protein – biochemical, small-molecule microarray, 635 nm fluorescence scan, primary screen (AID 1106).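 Also: score merges emission near 667 nm with signal to noise over three replicate slides.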 As to conditions: higher = more signal.
Experiment [10] has as its system Inhibin beta A chain (activin A). The experiment is described as follows: small molecules binding activin A – biochemical, small-molecule microarray, 635 nm fluorescence scan, primary screen (AID 1107).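 Also: mouse activin A protein probed at 4.33 µg/mL on printed slides; score merges bound-protein fluorescence near 667 nm with spot signal-to-noise.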 The settings on record: INHBA, higher = more signal.
Experiment [11] concerns Human papillomavirus type 1a protein E7 (residues 44-93). Description: small molecules binding HPV E7 44-93 – biochemical, small-molecule microarray, residues 44-93, 635 nm fluorescence, primary screen (AID 1108).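 Also: E7 fragment applied at 1 µg/mL in TBST for 1 h at 4 C; score combines spot fluorescence with its signal to noise ratio.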 As to conditions: fluorescence 635 nm, higher = more signal.
A short description of experiment [12]: hepatitis C replication reporter changes, two-sided – Huh7 cells, luciferase reporter, HCV replication inhibitor project, primary screen (AID 1109).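 Also: huh7 hepatoma cells harbouring a luciferase neomycin HCV replicon reporter; luciferase luminescence as measure of HCV replicon replication; test concentration not given here.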 The settings on record: Huh7 HCV replicon luciferase reporter, 48 h; higher = more signal. (In general: In a reporter assay the amount or activity of a reporter protein is the signal.)
For experiment [13], the target named is Left-right determination factor 2 (Homo sapiens) (UniProt O00292). Description: small molecules binding LEFTY2 protein – biochemical, small-molecule microarray, 635 nm fluorescence scan, primary screen (AID 1110). The settings on record: higher = more signal.
In experiment [14] the target is Calmodulin-1 (Homo sapiens) (UniProt P0DP23). The experiment is described as follows: small molecules binding calmodulin-1 with EGTA – biochemical, small-molecule microarray, Cy5-labelled CALM1, profiling panel (AID 1111).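 Also: labelled calmodulin applied in Tris saline Tween buffer holding calcium plus EGTA and DTT.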 The settings on record: Cy5-CALM1 binding fluorescence, higher = more signal.
Experiment [15] shares this target. The experiment is described as follows: small molecules binding Ca-loaded calmodulin-1 – biochemical, small-molecule microarray, Cy5-labelled CALM1, plus calcium, artefact control for SMM control-protein annotation, profiling panel (AID 1112).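 Also: score merges spot fluorescence with signal to noise from triplicate slides.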 As to conditions: Cy5-CALM1 binding fluorescence, higher = more signal.
The nature of experiment [16]: probe aWnt5a binding to arrayed compounds – biochemical, biotinylated probe, 635/667 nm fluorescence, primary screen (AID 1113).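 Also: score merges 667 nm fluorescence intensity with signal-to-noise per printed feature.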 As to conditions: small-molecule microarray, higher = more signal.
A short description of experiment [17]: probe aShh binding to arrayed compounds – biochemical, biotinylated probe, 635/667 nm fluorescence, primary screen (AID 1114).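 Also: probe is biotin-labelled aShh protein from a stem cell growth factor screen; measures binding of labelled protein to compounds printed on the slide; score merges feature fluorescence at 667 nm with signal-to-noise.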 The settings on record: small-molecule microarray, higher = more signal.
A short description of experiment [18]: probe aNog binding to arrayed compounds – biochemical, biotinylated probe, 635/667 nm fluorescence, primary screen (AID 1115).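 Also: probe is biotinylated aNog protein used at 0.15 µg/mL for 1 h at 4 C; z-score combines 667 nm fluorescence of each spot with its signal to noise.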 The settings on record: small-molecule microarray, higher = more signal.
For experiment [19], the target named is Torsin-1A-interacting protein 1 (Homo sapiens) (UniProt Q5JTV8). Description: compound microarray binding of lysate hLAP1 – cell lysate, small-molecule microarray, COS7 lysate, 635/667 nm fluorescence, primary screen (AID 1116). As to conditions: 635 nm fluorescence, higher = more signal.
The target of experiment [20] is Alpha-bungarotoxin (Bungarus multicinctus) (UniProt P60615). Description: compounds binding labelled alpha-BTX control protein – biochemical, small-molecule microarray, Alexa647 label, 635/667 nm fluorescence, artefact control for SMM control protein annotation, profiling panel (AID 1117). The settings on record: alpha-BTX-A647 binding fluorescence, higher = more signal.

Each structure is given as a SMILES string. Activity calls are given as the source filed them.

Chain of Alpha-bungarotoxin (Bungarus multicinctus) (P60615 whole entry, looked up): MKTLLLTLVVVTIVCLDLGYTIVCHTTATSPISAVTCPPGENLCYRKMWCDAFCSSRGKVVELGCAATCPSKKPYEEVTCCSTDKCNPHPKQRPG
Chain of Left-right determination factor 2 (Homo sapiens) (O00292 whole entry, looked up): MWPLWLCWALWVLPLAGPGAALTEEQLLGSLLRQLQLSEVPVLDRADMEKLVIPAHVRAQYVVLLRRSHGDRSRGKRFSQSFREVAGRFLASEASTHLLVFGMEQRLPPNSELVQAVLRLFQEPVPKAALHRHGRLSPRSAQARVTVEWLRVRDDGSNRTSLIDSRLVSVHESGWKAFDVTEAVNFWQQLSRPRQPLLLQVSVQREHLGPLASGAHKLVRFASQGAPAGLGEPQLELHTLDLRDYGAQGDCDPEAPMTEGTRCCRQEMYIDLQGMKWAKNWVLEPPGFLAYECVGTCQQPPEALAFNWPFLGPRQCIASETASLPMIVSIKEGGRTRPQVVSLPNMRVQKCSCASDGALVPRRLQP
Chain of Torsin-1A-interacting protein 1 (Homo sapiens) (Q5JTV8 whole entry, looked up): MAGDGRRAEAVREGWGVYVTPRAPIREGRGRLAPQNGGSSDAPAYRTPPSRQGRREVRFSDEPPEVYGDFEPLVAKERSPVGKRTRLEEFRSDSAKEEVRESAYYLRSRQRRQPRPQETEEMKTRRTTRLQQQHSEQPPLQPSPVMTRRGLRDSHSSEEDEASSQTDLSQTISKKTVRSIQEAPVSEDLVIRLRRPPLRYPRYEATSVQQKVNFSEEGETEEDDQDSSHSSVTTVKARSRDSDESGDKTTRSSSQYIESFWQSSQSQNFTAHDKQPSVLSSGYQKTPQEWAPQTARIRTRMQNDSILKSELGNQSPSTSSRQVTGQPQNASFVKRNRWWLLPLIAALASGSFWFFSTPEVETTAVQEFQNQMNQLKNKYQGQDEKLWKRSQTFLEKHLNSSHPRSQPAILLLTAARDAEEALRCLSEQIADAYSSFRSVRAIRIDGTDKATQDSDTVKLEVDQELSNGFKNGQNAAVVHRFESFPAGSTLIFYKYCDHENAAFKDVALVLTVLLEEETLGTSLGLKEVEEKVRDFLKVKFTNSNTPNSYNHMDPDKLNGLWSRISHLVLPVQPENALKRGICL
Chain of Dickkopf-related protein 1 (Homo sapiens) (O94907 whole entry, looked up): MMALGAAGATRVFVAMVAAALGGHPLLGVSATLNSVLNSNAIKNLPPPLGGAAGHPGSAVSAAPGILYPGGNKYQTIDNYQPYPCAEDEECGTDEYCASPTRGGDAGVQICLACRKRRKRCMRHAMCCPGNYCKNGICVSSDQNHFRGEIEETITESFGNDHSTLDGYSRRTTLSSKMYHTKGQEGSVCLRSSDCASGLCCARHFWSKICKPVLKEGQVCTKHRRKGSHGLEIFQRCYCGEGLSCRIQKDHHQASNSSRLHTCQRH
Chain of Fibroblast growth factor 10 (Homo sapiens) (O15520 whole entry, looked up): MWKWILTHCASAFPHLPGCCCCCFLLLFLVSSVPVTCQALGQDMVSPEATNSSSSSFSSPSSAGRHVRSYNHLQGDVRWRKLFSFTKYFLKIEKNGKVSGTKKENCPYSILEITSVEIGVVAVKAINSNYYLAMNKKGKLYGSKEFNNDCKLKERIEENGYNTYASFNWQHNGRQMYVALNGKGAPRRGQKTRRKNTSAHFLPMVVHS
Chain of Follistatin-related protein 3 (Homo sapiens) (O95633 whole entry, looked up): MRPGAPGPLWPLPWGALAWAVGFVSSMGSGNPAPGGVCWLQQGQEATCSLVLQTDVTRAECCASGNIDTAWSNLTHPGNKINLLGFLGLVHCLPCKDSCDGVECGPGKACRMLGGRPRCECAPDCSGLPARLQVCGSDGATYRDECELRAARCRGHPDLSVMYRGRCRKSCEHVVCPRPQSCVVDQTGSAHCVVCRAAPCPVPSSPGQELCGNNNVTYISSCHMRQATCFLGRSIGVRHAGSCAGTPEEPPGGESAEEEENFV
Chain of Epidermal growth factor receptor (Homo sapiens) (P00533 whole entry, looked up): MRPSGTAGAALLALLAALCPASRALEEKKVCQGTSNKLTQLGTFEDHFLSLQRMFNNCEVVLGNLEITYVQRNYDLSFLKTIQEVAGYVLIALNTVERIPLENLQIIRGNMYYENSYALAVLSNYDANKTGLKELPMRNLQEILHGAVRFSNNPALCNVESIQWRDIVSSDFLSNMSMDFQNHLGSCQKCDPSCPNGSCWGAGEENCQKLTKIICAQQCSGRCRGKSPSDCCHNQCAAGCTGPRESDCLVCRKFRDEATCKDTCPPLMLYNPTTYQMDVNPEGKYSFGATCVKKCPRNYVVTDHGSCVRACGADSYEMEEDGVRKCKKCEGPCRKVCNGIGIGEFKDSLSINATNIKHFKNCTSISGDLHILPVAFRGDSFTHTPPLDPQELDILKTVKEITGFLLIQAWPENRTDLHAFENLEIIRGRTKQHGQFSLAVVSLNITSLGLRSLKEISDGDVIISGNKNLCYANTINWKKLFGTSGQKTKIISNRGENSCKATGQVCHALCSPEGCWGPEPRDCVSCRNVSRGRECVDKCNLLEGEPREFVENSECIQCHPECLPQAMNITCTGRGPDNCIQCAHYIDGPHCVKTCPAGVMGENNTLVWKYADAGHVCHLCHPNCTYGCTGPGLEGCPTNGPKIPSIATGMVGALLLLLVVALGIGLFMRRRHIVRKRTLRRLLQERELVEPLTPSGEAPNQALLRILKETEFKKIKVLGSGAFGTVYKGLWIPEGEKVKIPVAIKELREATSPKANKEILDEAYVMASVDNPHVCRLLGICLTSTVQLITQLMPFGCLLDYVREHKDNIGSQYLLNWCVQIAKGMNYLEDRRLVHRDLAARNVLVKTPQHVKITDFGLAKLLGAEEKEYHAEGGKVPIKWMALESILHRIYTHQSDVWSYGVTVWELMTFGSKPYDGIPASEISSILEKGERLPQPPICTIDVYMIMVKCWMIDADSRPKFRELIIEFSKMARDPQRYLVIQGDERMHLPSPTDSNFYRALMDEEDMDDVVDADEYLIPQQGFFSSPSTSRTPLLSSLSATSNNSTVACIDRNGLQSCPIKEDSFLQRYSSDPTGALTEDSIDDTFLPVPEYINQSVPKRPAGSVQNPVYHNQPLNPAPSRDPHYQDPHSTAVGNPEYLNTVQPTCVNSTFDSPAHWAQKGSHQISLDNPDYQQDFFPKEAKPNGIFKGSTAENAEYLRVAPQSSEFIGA

On to `COc1cc([C@@H]2N[C@H](C(=O)O)Cc3c2[nH]c2ccccc32)cc(OC)c1OC`, for which the composite z-score in experiment [1] is 0.175; in experiment [2], -0.0572; in experiment [3] it was -0.272; in experiment [5], 0.644; in experiment [6] it was 0.167; in [7] it was 0.3. The composite z-score is 0.508 in experiment [8]; 0.977 in experiment [9]; -1.7 in experiment [10]; 0.297 in [11]; 0.649 in experiment [13]; -0.0344 in experiment [14]. The composite z-score in experiment [15] was -0.494; in [16] it was -0.0328; in experiment [17], -0.221; in experiment [18], 0.0374; in experiment [19], 0.0517; in experiment [20], 0.441. The figures for the z-score in [4] and in [12] were -0.526 (inactive) and -0.0056, respectively.
In the case of `C=CCC(OC(C)=O)[C@@H]1[C@@H](N(Cc2cccc3ccccc23)C(=O)Cc2ccc(F)cc2)c2cc(OCCCO)ccc2N1C(=O)Cc1ccc2ccccc2c1` (stereo not given in full), the composite z-score in experiment [1] is -0.182; in experiment [2] it was -0.0551; in experiment [3], 0.315; in experiment [5], 0.2; in experiment [6], -0.236; in experiment [7], -0.285. The composite z-score is -0.0987 in [8]; -0.619 in experiment [9]; 1.07 in [10]; -0.28 in experiment [11]; -0.368 in experiment [13]; -0.571 in [14]. In addition, the composite z-score in [15] was 0.158; in experiment [16], -0.0179; in experiment [17], -0.326; in experiment [18], 0.0129; in [19], -0.148; in experiment [20], 0.983. Further, the z-score was -0.395 (inactive) in [4] and 0.874 in [12].
For `O=C1c2ccccc2[C@](Cc2ccccc2I)(C(=O)O)[C@H](c2ccc(CO)cc2)N1C1CCCCC1`, the composite z-score amounted to 1.31 in [1]; 0.94 in experiment [2]; 1.05 in experiment [3]; 1.28 in [5]; 1.28 in experiment [6]; 0.947 in experiment [7]. The composite z-score was found to be 1.06 in experiment [8]; 0.16 in experiment [9]; 0.198 in experiment [10]; 1.02 in [11]; 0.15 in [13]; 1.61 in experiment [14]. Further, the composite z-score was 0.487 in experiment [15]; -0.0203 in experiment [16]; -0.018 in experiment [17]; 0.213 in [18]; 1.5 in [19]; 1.53 in [20]. Besides, the z-score in [4] was -1.32 (inactive); in [12], -1.33.
Consider `COc1cccc([C@@H]2[C@@H](C)CC[C@H]3C(=O)N(C)[C@@H](C(C)C)C(=O)N23)c1`, for which the composite z-score in experiment [1] is 0.516; in experiment [2], -0.22; in experiment [3], -0.532; in experiment [5], 0.266; in experiment [6], 0.649; in [7] it was 0.418. In addition, the composite z-score in experiment [8] was 0.472; in experiment [9], 0.782; in experiment [10] it was 0.428; in experiment [11] it was 0.148; in experiment [13], 0.375; in experiment [14], -0.169. The composite z-score in experiment [15] is -0.562; in [16], -0.204; in [17], -0.0011; in experiment [18] it was -0.141; in experiment [19] it was 1.11; in experiment [20], 0.0641. In addition, the values for the z-score in experiment [4] and in [12] were 0.223 (inactive) and 0.512, respectively.
In the case of `C=C(/C(=C/C[C@@H](OC(=O)c1ccncc1)c1ccc(CO)o1)c1cnc2ccccc2c1)C(C)C`, the composite z-score in experiment [1] is 0.885; in experiment [2] it was 0.138; in experiment [3], -0.157; in experiment [5] it was 1.06; in [6], 1.29; in experiment [7], 0.623. Besides, the composite z-score in experiment [8] was 1.43; in experiment [9], 0.574; in experiment [10] it was 1.58; in experiment [11], -1.09; in experiment [13] it was 0.846; in [14], 1.64. In addition, the composite z-score in [15] is -0.116; in [16], -0.124; in experiment [17], -0.0626; in [18] it was 0.221; in [19], 1.36; in [20] it was 0.474. For the same compound, the values for the z-score in experiment [4] and in experiment [12] were 0.168 (inactive) and -1.05, respectively.
